Experimental data published in PubChem BioAssay.
For some assays here: Entries with a potency or affinity are not part of this list. The source made the active and inactive calls. Unless noted, how the calls were made is not given here.

Columns and labels:
[1] = antimalarial activity against Dd2 strain (AID 2302;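 active means growth inhibition above 50% at the single 2 µM test dose, taken to imply half-maximal potency below 2 µM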;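 further: 0% = DMSO untreated growth and 100% = chloroquine plus artemisinin killed control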); conditions: P. falciparum Dd2 in RBCs, LDH growth readout, 72 h; at 2 µM; hits give high values
[2] = human hepatoma cell viability loss – ATP luminescence, cytotoxicity control for P. falciparum antimalarial project, primary screen (AID 2303;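 active means inhibition above 50%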;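 further: 0% = DMSO wells and 100% = digitonin-killed cells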); conditions: HepG2 viability, 24-48 h, at 10 µM, hits give high values
[3] = molecular target: L-lactate dehydrogenase (Plasmodium falciparum (isolate CDC / Honduras)) (UniProt Q27743); assay: PfLDH activity inhibition – cell lysate, 3D7 strain, counter-screen for P. falciparum growth inhibition project (AID 2304);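 further: 0% = vehicle and 100% = reference inhibitor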; conditions: P. falciparum 3D7 crude extract, LDH APAD/NBT absorbance; at 2 µM; hits give high values
[4] = inhibition of 3D7 malaria parasite growth – strain 3D7 (AID 2306);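 further: 0% = DMSO wells and 100% = chloroquine plus artemisinin control wells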; conditions: P. falciparum 3D7 erythrocytic growth, LDH absorbance, 72 h; at 2 µM; hits give high values
[5] = molecular target: Calcium-dependent protein kinase 1 (Plasmodium falciparum (isolate 3D7)) (UniProt P62344); assay: PfCDPK1 kinase inhibitors, biochemical, TCAMS library (AID 1159585; cut-off not given, nearly all actives have IC50 up to about 0.98 µM;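 further: inhibitors leave more ATP so luminescence rises with inhibition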); conditions: recombinant PfCDPK1, Kinase-Glo ATP depletion luminescence
[6] = molecular target: Plasmodium falciparum protein kinase 6 (PK6, PF3D7_1337100) (UniProt Q8IDW1); assay: PfPK6 kinase inhibitors, biochemical, TCAMS library (AID 1159586); conditions: recombinant PfPK6, Kinase-Glo ATP depletion luminescence
[7] = molecular target: Protein kinase 7 (PK7), Plasmodium falciparum 3D7 (PF3D7_0213400) (UniProt Q7YTF7); assay: inhibition of Plasmodium PK7 catalytic activity – biochemical, TCAMS antimalarial set, Kinase-Glo luminescence (AID 1159587); conditions: recombinant PfPK7, Kinase-Glo ATP depletion luminescence
[8] = molecular target: Calcium-dependent protein kinase 4 (Plasmodium falciparum (isolate 3D7)) (UniProt Q8IBS5); assay: PfCDPK4 kinase inhibitors, biochemical, TCAMS library (AID 1159588; cut-off not given, nearly all actives have IC50 up to about 0.91 µM); conditions: recombinant PfCDPK4, Kinase-Glo ATP depletion luminescence
Chain of Calcium-dependent protein kinase 4 (Plasmodium falciparum (isolate 3D7)) (Q8IBS5 whole entry, looked up): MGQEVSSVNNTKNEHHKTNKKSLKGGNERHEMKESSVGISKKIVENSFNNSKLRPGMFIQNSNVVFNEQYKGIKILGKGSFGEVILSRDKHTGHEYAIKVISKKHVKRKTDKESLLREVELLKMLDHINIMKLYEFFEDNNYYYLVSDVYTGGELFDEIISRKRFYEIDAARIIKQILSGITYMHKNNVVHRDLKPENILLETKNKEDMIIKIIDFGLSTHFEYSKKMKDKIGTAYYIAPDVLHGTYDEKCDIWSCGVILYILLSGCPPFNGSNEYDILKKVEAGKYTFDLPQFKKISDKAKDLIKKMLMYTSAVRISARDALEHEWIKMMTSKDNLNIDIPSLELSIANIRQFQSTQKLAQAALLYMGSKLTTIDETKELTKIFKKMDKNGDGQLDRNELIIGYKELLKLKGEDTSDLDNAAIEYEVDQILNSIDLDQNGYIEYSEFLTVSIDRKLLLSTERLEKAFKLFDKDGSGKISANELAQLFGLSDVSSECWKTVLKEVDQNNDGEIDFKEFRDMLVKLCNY

Chain of Plasmodium falciparum protein kinase 6 (PK6, PF3D7_1337100) (Q8IDW1 1-305): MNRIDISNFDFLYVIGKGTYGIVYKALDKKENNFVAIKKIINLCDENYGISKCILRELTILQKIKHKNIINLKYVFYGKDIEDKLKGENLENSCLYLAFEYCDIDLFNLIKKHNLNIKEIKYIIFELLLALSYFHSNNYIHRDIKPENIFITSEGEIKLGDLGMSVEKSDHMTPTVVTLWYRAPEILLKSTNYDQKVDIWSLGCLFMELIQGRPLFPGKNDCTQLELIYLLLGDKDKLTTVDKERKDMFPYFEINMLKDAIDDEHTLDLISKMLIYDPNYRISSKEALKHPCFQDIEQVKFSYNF
Chain of Calcium-dependent protein kinase 1 (Plasmodium falciparum (isolate 3D7)) (P62344 whole entry, looked up): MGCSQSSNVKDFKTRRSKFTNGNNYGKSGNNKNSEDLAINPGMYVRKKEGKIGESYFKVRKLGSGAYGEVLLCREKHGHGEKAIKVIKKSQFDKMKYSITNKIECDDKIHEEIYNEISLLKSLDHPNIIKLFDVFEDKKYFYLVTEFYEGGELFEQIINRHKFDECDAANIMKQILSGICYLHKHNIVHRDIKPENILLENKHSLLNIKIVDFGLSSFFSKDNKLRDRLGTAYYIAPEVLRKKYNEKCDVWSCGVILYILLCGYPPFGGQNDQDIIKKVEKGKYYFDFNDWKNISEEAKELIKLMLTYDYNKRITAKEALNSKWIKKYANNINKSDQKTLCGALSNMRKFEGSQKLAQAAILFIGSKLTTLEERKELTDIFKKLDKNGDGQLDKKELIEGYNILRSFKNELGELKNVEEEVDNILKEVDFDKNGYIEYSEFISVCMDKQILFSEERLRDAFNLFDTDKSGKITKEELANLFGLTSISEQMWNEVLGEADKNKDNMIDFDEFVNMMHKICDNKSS
Chain of Protein kinase 7 (PK7), Plasmodium falciparum 3D7 (PF3D7_0213400) (Q7YTF7 1-343): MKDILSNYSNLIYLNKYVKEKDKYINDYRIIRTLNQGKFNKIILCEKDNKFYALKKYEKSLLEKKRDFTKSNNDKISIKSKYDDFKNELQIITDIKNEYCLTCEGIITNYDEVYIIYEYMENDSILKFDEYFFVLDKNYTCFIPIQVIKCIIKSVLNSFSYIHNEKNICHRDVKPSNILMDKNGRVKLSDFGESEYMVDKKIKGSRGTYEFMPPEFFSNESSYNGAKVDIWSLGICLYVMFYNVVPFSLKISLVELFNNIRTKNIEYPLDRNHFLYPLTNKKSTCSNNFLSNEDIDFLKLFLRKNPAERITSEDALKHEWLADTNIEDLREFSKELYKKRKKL
Chain of L-lactate dehydrogenase (Plasmodium falciparum (isolate CDC / Honduras)) (Q27743 whole entry, looked up): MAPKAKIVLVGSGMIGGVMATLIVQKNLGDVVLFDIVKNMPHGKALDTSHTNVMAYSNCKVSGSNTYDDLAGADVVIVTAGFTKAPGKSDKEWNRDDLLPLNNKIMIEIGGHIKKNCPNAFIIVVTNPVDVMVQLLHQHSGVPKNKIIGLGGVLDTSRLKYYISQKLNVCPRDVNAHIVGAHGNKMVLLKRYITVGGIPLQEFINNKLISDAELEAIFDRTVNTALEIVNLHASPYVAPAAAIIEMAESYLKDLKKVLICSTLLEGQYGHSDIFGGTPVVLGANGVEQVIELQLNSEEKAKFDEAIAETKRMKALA

OC(CNc1ccnc(Nc2ccc(Cl)cc2)n1)c1cccc(C(F)(F)F)c1 (stereo not given)
active: growth inhibition [1] 84% | growth inhibition [4] 101%
inactive: inhibition [2] 9% | inhibition [3] 4% | outcome [5] | outcome [6] | outcome [7] | outcome [8]

O=C(Nc1ccc(C(F)(F)F)cc1)Nc1cccc([N+](=O)[O-])c1
inactive: inhibition [2] 20% | inhibition [3] 4% | outcome [5] | outcome [6] | outcome [7] | outcome [8]
active: growth inhibition [1] 98% | growth inhibition [4] 101%

COc1cccc(NC(=O)NC2CCN(c3ccnc(Nc4cc(OC)c(OC)c(OC)c4)n3)C2)c1 (stereo not given)
active: growth inhibition [1] 57% | growth inhibition [4] 95%
inactive: inhibition [2] 8% | inhibition [3] -2% | outcome [5] | outcome [6] | outcome [7] | outcome [8]

CC(=O)Nc1nc(C(=O)Nc2cccc(-c3ccc(-c4nc5c(C)cccc5[nH]4)cc3)c2)cs1
active: growth inhibition [1] 61% | inhibition [2] 100% | growth inhibition [4] 100%
inactive: inhibition [3] -3% | outcome [5] | outcome [6] | outcome [7] | outcome [8]

CCCN(CC1CC1)c1ncc(-c2cccc(CNCc3ccccc3O)c2)cn1
active: growth inhibition [1] 98% | growth inhibition [4] 97%
inactive: inhibition [2] 15% | inhibition [3] -8% | outcome [5] | outcome [6] | outcome [7] | outcome [8]

CCc1cc(NC2CCN(C)CC2)nc(Nc2ccc(C)cc2)n1
active: growth inhibition [4] 95%
inactive: growth inhibition [1] 11% | inhibition [2] 3% | inhibition [3] -7% | outcome [5] | outcome [6] | outcome [7] | outcome [8]

O=C(Nc1cccc(-c2nn3ccccc3c2-c2ccnc(Nc3cccc(F)c3)n2)c1)c1c(F)ccc(F)c1F
inactive: inhibition [2] 33% | inhibition [3] -1% | outcome [5] | outcome [6] | outcome [7] | outcome [8]
active: growth inhibition [1] 73% | growth inhibition [4] 96%

O=C(/C=C/c1ccc(Cl)c(Cl)c1)N1CCC(C(O)CN2CCC(c3c[nH]c4ccccc34)CC2)CC1 (stereo not given)
inactive: growth inhibition [1] 46% | inhibition [2] 14% | inhibition [3] -4% | outcome [5] | outcome [6] | outcome [7] | outcome [8]
active: growth inhibition [4] 99%

CCC(CC)(Cc1ccccc1)NC(=O)[C@H](CC1CCCCC1)Nc1ccc(C#N)c2ccccc12
active: growth inhibition [1] 76% | growth inhibition [4] 95%
inactive: inhibition [2] 4% | inhibition [3] -5% | outcome [5] | outcome [6] | outcome [7] | outcome [8]

CCN1CCN(Cc2ccc(-c3ccc(NS(=O)(=O)c4cccc5cccnc45)cc3)cc2)CC1
inactive: growth inhibition [1] 42% | inhibition [2] 29% | inhibition [3] -2% | outcome [5] | outcome [6] | outcome [7] | outcome [8]
active: growth inhibition [4] 90%

O=C(Nc1cccc(CN2CCN(Cc3cccc(O)c3)CC2)c1)c1ccc(Cl)c(Cl)c1
inactive: growth inhibition [1] 35% | inhibition [2] 28% | inhibition [3] -1% | outcome [5] | outcome [6] | outcome [7] | outcome [8]
active: growth inhibition [4] 100%

O=C(c1cncc(-c2ccccc2)c1)N(Cc1cncn1Cc1ccccc1F)CC1CC1
inactive: growth inhibition [1] 0% | inhibition [2] -5% | inhibition [3] -4% | outcome [5] | outcome [6] | outcome [7] | outcome [8]
active: growth inhibition [4] 100%

O=C(NC(Cc1ccccc1)C(=O)O)c1cc(=O)c2ccccc2o1 (stereo not given)
inactive: growth inhibition [1] 10% | inhibition [3] -6% | outcome [5] | outcome [6] | outcome [7] | outcome [8]
active: inhibition [2] 53% | growth inhibition [4] 99%

CC(C)(C)c1ccc2nc(-c3ccc(C(=O)NC4CCN(Cc5ccccc5)CC4)s3)[nH]c2c1
inactive: growth inhibition [1] 42% | inhibition [2] 24% | inhibition [3] 0% | outcome [5] | outcome [6] | outcome [7] | outcome [8]
active: growth inhibition [4] 91%

Cc1c(S(=O)(=O)Nc2ccc3ccn(CCN(C)C)c3c2)sc2ccc(Cl)cc12
active: growth inhibition [1] 94% | growth inhibition [4] 98%
inactive: inhibition [2] 15% | inhibition [3] 0% | outcome [5] | outcome [6] | outcome [7] | outcome [8]

CCOc1cc(C(=O)N[C@@H](Cc2ccccc2)[C@H](O)CNCc2cc(OC)cc(OC)c2)cc(N2CCCS2(=O)=O)c1
active: growth inhibition [1] 66% | growth inhibition [4] 94%
inactive: inhibition [2] -5% | inhibition [3] 0% | outcome [5] | outcome [6] | outcome [7] | outcome [8]

CCOc1ccccc1NC(=O)Nc1ccc2c(c1)CCN(C1CCC1)CC2
active: growth inhibition [4] 88%
inactive: growth inhibition [1] 2% | inhibition [2] 15% | inhibition [3] -3% | outcome [5] | outcome [6] | outcome [7] | outcome [8]

Cc1cccc2[nH]c(-c3ccc(-c4cccc(CNCCCNS(C)(=O)=O)c4)s3)nc12
active: growth inhibition [4] 99%
inactive: growth inhibition [1] 19% | inhibition [2] 20% | inhibition [3] 2% | outcome [5] | outcome [6] | outcome [7] | outcome [8]

CC(C)(C)C(=O)Nc1ccc(N2CCN(C(c3ccccc3)c3ccccc3)CC2)c(Cl)c1
active: growth inhibition [1] 94% | growth inhibition [4] 92%
inactive: inhibition [2] -13% | inhibition [3] 0% | outcome [5] | outcome [6] | outcome [7] | outcome [8]

CCOc1ccccc1C1CCN(CCCCNC(=O)c2ccc(NC(=O)c3ccc(Cl)cc3)cc2)CC1
active: growth inhibition [4] 95%
inactive: growth inhibition [1] 27% | inhibition [2] 13% | inhibition [3] 1% | outcome [5] | outcome [6] | outcome [7] | outcome [8]

CC(C)(C)C1CCc2onc(C(=O)Nc3cc(Cl)ccc3O)c2C1 (stereo not given)
active: growth inhibition [1] 82% | growth inhibition [4] 98%
inactive: inhibition [2] 5% | inhibition [3] -2% | outcome [5] | outcome [6] | outcome [7] | outcome [8]

CC(CN(C)C)Oc1ccc2[nH]c(-c3cccc(OCc4ccccc4)c3)nc2c1C#N (stereo not given)
active: growth inhibition [1] 94% | inhibition [2] 57% | growth inhibition [4] 101%
inactive: inhibition [3] -2% | outcome [5] | outcome [6] | outcome [7] | outcome [8]

Nc1nc2cccc3ccc4cccc1c4c32
active: growth inhibition [1] 69% | growth inhibition [4] 101%
inactive: inhibition [2] 26% | inhibition [3] -1% | outcome [5] | outcome [6] | outcome [7] | outcome [8]

CC(Cl)=CCc1c(C)[nH]c2c(ccc3ccccc32)c1=O
active: growth inhibition [1] 96% | growth inhibition [4] 96%
inactive: inhibition [2] 24% | inhibition [3] 8% | outcome [5] | outcome [6] | outcome [7] | outcome [8]

COc1ccc(CN2CCC(NCc3cccc(C(F)(F)F)c3)CC2)cc1
inactive: growth inhibition [1] 8% | inhibition [2] 6% | inhibition [3] 0% | outcome [5] | outcome [6] | outcome [7] | outcome [8]
active: growth inhibition [4] 99%

CCCC(C)Nc1nc(C)cc(N[C@@H](CC(C)C)C(=O)NC2CCCC2)n1 (stereo not given in full)
active: growth inhibition [4] 85%
inactive: growth inhibition [1] 22% | inhibition [2] 6% | inhibition [3] -2% | outcome [5] | outcome [6] | outcome [7] | outcome [8]

COc1ccc(C(C(=O)NC2CCN(C[C@H](O)c3ccnc4ccc(OC)cc34)CC2)N2CCN(c3ccc(F)cc3)CC2)cc1 (stereo not given in full)
inactive: inhibition [2] 16% | inhibition [3] -6% | outcome [5] | outcome [6] | outcome [7] | outcome [8]
active: growth inhibition [1] 86% | growth inhibition [4] 97%

O=C(NCCN1CCCC1)c1ccc(-c2ccc(-c3nc4ccccc4[nH]3)s2)cc1
inactive: growth inhibition [1] 3% | inhibition [2] 22% | inhibition [3] -2% | outcome [5] | outcome [6] | outcome [7] | outcome [8]
active: growth inhibition [4] 92%

CN1CCCc2ccc(NC(=O)c3ccc(-c4cc(C(F)(F)F)nn4C)s3)cc2C1
active: growth inhibition [4] 88%
inactive: growth inhibition [1] 34% | inhibition [2] 16% | inhibition [3] -1% | outcome [5] | outcome [6] | outcome [7] | outcome [8]

Cc1cc(N2CCCC2)nc(Nc2ccc(NC(=O)C(C)(C)C)cc2)n1
inactive: growth inhibition [1] 15% | inhibition [2] 24% | inhibition [3] 2% | outcome [5] | outcome [6] | outcome [7] | outcome [8]
active: growth inhibition [4] 95%

CCC1N=C(N)N=C(N)N1OCCCOc1c(Cl)cc(Cl)cc1Cl (stereo not given)
active: growth inhibition [1] 96% | inhibition [2] 67% | growth inhibition [4] 95%
inactive: inhibition [3] 2% | outcome [5] | outcome [6] | outcome [7] | outcome [8]

CN1CCN(c2ccc(Nc3ncc([N+](=O)[O-])c(Nc4ccccc4O)n3)cc2)CC1
inactive: inhibition [3] -3% | outcome [5] | outcome [6] | outcome [7] | outcome [8]
active: growth inhibition [1] 97% | inhibition [2] 98% | growth inhibition [4] 100%

N#Cc1ccc(C=NNc2nc3ccccc3[nH]2)cc1
inactive: inhibition [2] -4% | inhibition [3] 3% | outcome [5] | outcome [6] | outcome [7] | outcome [8]
active: growth inhibition [1] 71% | growth inhibition [4] 101%

Cc1cccc2[nH]c(-c3ccc(-c4cccc(NC(=O)NCc5ccccc5)c4)cc3)nc12
inactive: growth inhibition [1] 0% | inhibition [2] 25% | inhibition [3] -6% | outcome [5] | outcome [6] | outcome [7] | outcome [8]
active: growth inhibition [4] 95%

CCc1ccc(NC(=O)c2ccc(CN3CCCN(Cc4cccc(C)c4)CC3)cc2)cc1
inactive: growth inhibition [1] -4% | inhibition [3] 1% | outcome [5] | outcome [6] | outcome [7] | outcome [8]
active: inhibition [2] 53% | growth inhibition [4] 80%

CC(C)C[C@@H](C(=O)Nc1ccc(Cc2ccc(NC(=O)[C@H](CC(C)C)N(C)C(=O)OC(C)(C)C)cc2)cc1)N(C)C(=O)OC(C)(C)C
active: growth inhibition [1] 57% | growth inhibition [4] 92%
inactive: inhibition [2] 17% | inhibition [3] 2% | outcome [5] | outcome [6] | outcome [7] | outcome [8]

Cc1cccc(N2C(N)=NC(N)=NC2(C)C)c1C
inactive: growth inhibition [1] -2% | inhibition [2] -2% | inhibition [3] -6% | outcome [5] | outcome [6] | outcome [7] | outcome [8]
active: growth inhibition [4] 90%

CC(C)CC(=O)N(Cc1ccc(-c2ccc(CNC3Cc4ccccc4C3)cc2)cc1)C1CCNCC1
inactive: inhibition [2] 20% | inhibition [3] -5% | outcome [5] | outcome [6] | outcome [7] | outcome [8]
active: growth inhibition [1] 65% | growth inhibition [4] 85%

CN(C)c1nc2cc(-n3cnc4cc(-c5ccc(Cl)cc5)sc4c3=O)ccc2n1CCCN1CCCCC1
inactive: growth inhibition [1] 23% | inhibition [3] 1% | outcome [5] | outcome [6] | outcome [7] | outcome [8]
active: inhibition [2] 55% | growth inhibition [4] 97%

O=C(NCCNc1ccnc(Nc2ccc(F)cc2)n1)Nc1ccc2c(c1)OCO2
inactive: growth inhibition [1] 3% | inhibition [2] 15% | inhibition [3] 0% | outcome [5] | outcome [6] | outcome [7] | outcome [8]
active: growth inhibition [4] 97%
